Test results: PubChem BioAssay (Tox21)
Several values for one entry are separate records, joined by “and”; a condition that tells them apart may be missing. Equal values may be shown once. Records with an inconclusive call do not appear. Entries that show only a call come without a potency. A structure can be active in one record and inactive in another. Activity calls are given as the source filed them. Calls come from the whole dose curve; as a rule, active = well fitted cell-killing curve with a large enough effect in the repeat runs; inconclusive = weak or mixed curves, or effect the other way; inactive = no such curve, though single readings can be large or run the other way.

Experiment: qHTS assay to identify small molecule antagonists of the thyroid receptor (TR) signaling pathway - cell viability counter screen (AID 743064); note: nearly all actives have a fitted effect of over 50% in size
Conditions: GH3.TRE-Luc viability, CellTiter-Fluor, 24 h; series mostly up to 70.3 µM; activity change, negative = cytotoxic: at the top concentration
Outline: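 Same-well viability check: GH3.TRE-Luc cells stimulated with 1 nM T3 alongside test compound for 23.5 h, followed by CellTiter-Fluor fluorescence.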
Potency is the fitted concentration of half-maximal effect.

SMILES | Potency | activity change, negative = cytotoxic
CNC(=O)O/N=C(\SC)C(=O)N(C)C | inactive | –
CCCCC(CC)C(=O)Cl (stereo not given) | inactive | –
O=[N+]([O-])c1ccc(Cl)c(Cl)c1 | inactive | –
CNC(=O)O/N=C/C(C)(C)S(C)=O (stereo not given) | inactive | –
COP(=S)(OC)SCN1C(=O)c2ccccc2C1=O | inactive | –
CNC(=O)Oc1cccc2ccccc12 | inactive | –
CNC(=O)O/N=C/C(C)(C)SC | inactive | –
CC(C)CCCCCCOC(=O)c1ccccc1C(=O)OCCCCCCC(C)C | inactive | –
O=C(O)CCCc1ccc(N(CCCl)CCCl)cc1 | 61.1 µM (active) | –
O=C(O)Cc1ccccc1 | inactive | –
Oc1ccc(Cl)cc1 | inactive | –
OCc1ccco1 | inactive | –
FC(F)(F)c1ccc(Cl)cc1 | inactive | –
Nc1ccc(N)cc1 | inactive and 30.8 µM (active) | –
Cc1cc(Cl)ccc1OC(C)C(=O)O (stereo not given) | – | 0.738% (inactive)
O=[N+]([O-])c1cc([As](=O)(O)O)ccc1O | inactive | –
COP(=S)(OC)Oc1ccc(SC)c(C)c1 | inactive | –
CN(C)CCC#N | – | 0.501% (inactive)
COc1nc(NC(C)C)nc(NC(C)C)n1 | – | 13% (inactive)
Cc1cccc(C)c1NC(=O)CN1CCCC1=O | inactive | –
COS(=O)(=O)OC | inactive | –
CNC(=O)O/N=C/C(C)(C)S(C)(=O)=O | inactive | –
Sc1ccccc1 | inactive | –
Nc1ccc([As](=O)(O)O)cc1 | inactive | –
Cc1ccc(O)c(C)c1 | inactive | –
C=CC(=O)OCCCCCC(C)C | – | 18.7% [at 95 µM] (inactive)
CCOc1ccc(N)cc1 | inactive | –
CSc1nnc(C(C)(C)C)c(=O)n1N | inactive | –
C[C@H]1C(=O)O[C@@H]2CCN3CC=C(COC(=O)[C@](C)(O)[C@]1(C)O)[C@H]23 | inactive | –
O=C/C=C/c1ccccc1 | inactive | –
